For 8 compounds, growth inhibition results are on record in PubChem BioAssay (NCI).

About 79,000 compounds went through this panel and 15% of them were active in at least one assay; those are over-represented in the sample as a whole. Values without a mark were called inactive. Activity calls are given as the source filed them. Cut-off read from the data, not from the text of the source: active = growth inhibition above about 70%; inactive = the rest.

The nature of this experiment: NCI Yeast Anticancer Drug Screen. Data for the CLN2oe strain (AID 163).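 Note: 0% = growth of vehicle-only control cultures.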 The settings on record: S. cerevisiae CLN2oe strain, stronger effect = higher value. As for the experimental part:
Growth inhibition of yeast strains with defined genetic alterations is measured as a screen for potential anti-cancer activity. Selected strains with alterations in DNA damage repair or cell cycle control were exposed to compounds and growth inhibition was measured relative to vehicle treated controls. The strain used in this assay is CLN2oe

`COc1ccc2oc(-c3ccc(Cl)cc3)c(N3CCN(C)CC3)c2c1`: the growth inhibition by setting is: (at 1.2 µM) -6%; (at 3.7 µM) -5%; (at 11.0 µM) 98% (active); (at 33.0 µM) 99% (active); (at 100.0 µM) 98% (active).
As to `NC(N)=NCCCS(=O)(=O)Nc1ccc(Nc2c3ccccc3nc3cc([N+](=O)[O-])ccc23)cc1`, the growth inhibition by setting is: (at 1.2 µM) -65%; (at 3.7 µM) -47%; (at 11.0 µM) -51%; (at 33.0 µM) -11%; (at 100.0 µM) 49%.
In the case of `COC(=O)/C=C1/OC(c2ccc(Br)cc2)=C(Br)C1=O`, the growth inhibition is 8% (at 1.2 µM); 10% (at 3.7 µM); 10% (at 11.0 µM); 26% (at 33.0 µM); 59% (at 100.0 µM).
Turning to `COC(=O)CSc1nnc(CSc2ccc(Cl)cc2)n1-c1ccccc1`, the growth inhibition by setting is: (at 1.2 µM) -2%; (at 3.7 µM) 6%; (at 11.0 µM) 14%; (at 33.0 µM) 19%; (at 100.0 µM) 19%.
Regarding `CCOC(=O)[C@]1(Br)CC[C@@]1(Br)C(=O)OCC`, the growth inhibition is, setting by setting: (at 1.2 µM) -3%; (at 3.7 µM) 15%; (at 11.0 µM) 15%; (at 33.0 µM) 91% (active); (at 100.0 µM) 99% (active).
`C/C(=N\NC(=S)NC1CCCC1)c1ccccn1`: the growth inhibition was -6% (at 1.2 µM); 84% (active) (at 3.7 µM); 99% (active) (at 11.0 µM); 99% (active) (at 33.0 µM); 99% (active) (at 100.0 µM).
On to `O=C(NC(=S)Nc1ccccn1)c1ccccc1`, for which the growth inhibition was -4% (at 1.2 µM); -15% (at 3.7 µM); -11% (at 11.0 µM); -23% (at 33.0 µM); -15% (at 100.0 µM).
For `O=NN(CCCl)C(=O)NC1CCCCC1`, the growth inhibition is -3% (at 1.2 µM); -2% (at 3.7 µM); -3% (at 11.0 µM); -5% (at 33.0 µM); 18% (at 100.0 µM).
